Sampled rows, rich in hits. Any-hit rate of the full collection: about 19%.
DT40 TDP1 no CPT: qHTS for Inhibitors of human tyrosyl-DNA phosphodiesterase 1 (TDP1): qHTS in cells in absence of CPT; Potency, µM (titrated, usually from 46.2 µM), for inactives: at the top dose activity change, negative = growth inhibition, hits mostly inhibitors; AID 686978, 2013; actives 15% (n = 420,000); DT40 Tdp1-/- hTDP1 cells, no CPT, ATP luminescence, 48 h; note: potency is the fitted concentration of half-maximal effect; nearly all actives have a fitted effect of over 55% in size
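No-CPT arm: Tdp1-/-;hTDP1 DT40 cells (400/well) plus compounds, incubated ≥48 hr at 37 °C. Readout CellTiter-Glo luminescence.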
HT1080-NT tox: qHTS for induction of synthetic lethality in tumor cells producing 2HG: qHTS for the HT-1080-NT fibrosarcoma cell line. HT-1080-NT fibrosarcoma viability, CellTiter-Glo ATP luminescence, 48 h. actives 1.6% (n = 360,000). Potency, µM (top dose mostly 46.1 µM), inactives show at the top dose activity, negative = less viability, actives largely listed as cytotoxic;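 note: NT is the 2HG producing partner of a matched IDH1 knockdown line; potency is the fitted concentration of half-maximal effect; 0% = DMSO-treated cells and -100% = media-only wells without cells; nearly all actives have a fitted effect of over 55% in size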
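Compounds were tested in concentration-response format on HT-1080-NT cells for 48 hours at 37 degrees C. Cell viability came from CellTiter-Glo luminescence; curves were classified by r2, response magnitude and activity.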
IL-1B inflam inh: qHTS for Inhibitors of Inflammasome Signaling: IL-1-beta AlphaLISA Primary Screen | THP-1 LPS/ATP IL-1B secretion, AlphaLISA, 16 h; hits give low values | actives 4.7% (n = 360,000) | activity change, % at 57.5 µM; in the data active = activity change below about -50%; inconclusive = mostly about -30% to -49%
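Secreted IL-1B measured by AlphaLISA bead assay after 16 h compound exposure of THP-1 cells; compounds (final up to 57.5 uM) added 1 h before LPS (250 ng/mL) and ATP (1.25 mM) stimulation; lower signal means less secretion.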
uPA generation: qHTS for Inhibitors of Cell Surface uPA Generation; cell surface uPA generation assay, qHTS; Potency, µM (titrated, usually from 38.3 µM), without a hit: at the top dose activity change, negative = inhibition, most hits filed as inhibitors; actives 0.31% (n = 330,000); active = well fitted inhibition curve with a large enough effect; inconclusive = small, poorly fitted or top-dose-only effect; inactive = no such curve, though single readings can be large or run the other way; tested in mouse RAW 264.7 cells; note: potency is the fitted concentration of half-maximal effect; nearly all actives have a fitted effect of over 55% in size
TDP1 cell CPT: qHTS for Inhibitors of human tyrosyl-DNA phosphodiesterase 1 (TDP1): qHTS in cells in presence of CPT | chicken DT40 Tdp1-/-;hTDP1 cells + 20 nM CPT, ATP luminescence, 48 h | Potency, µM (top dose mostly 46.2 µM), inactives show top-dose activity change, negative = growth inhibition, actives largely listed as inhibitors | actives 12% (n = 420,000) | AID 686979, 2013; note: potency is the fitted concentration of half-maximal effect; nearly all actives have a fitted effect of over 55% in size
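Cell growth measured by CellTiter-Glo luminescence after a minimum 48 h, 37 C compound exposure with 20 nM CPT in Tdp1-knockout DT40 cells stably expressing hTDP1, seeded 400/well; qHTS titration format.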
HT1080 IDH1KD tx: qHTS for induction of synthetic lethality in tumor cells producing 2HG: qHTS for the HT-1080-IDH1KD cell line. actives 2% (n = 360,000). HT-1080 IDH1 knockdown viability, ATP luminescence, 48 h. Potency, µM (top dose mostly 46.1 µM), inactives show top-dose activity, negative = toxicity, usual class: cytotoxic;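 note: potency is the fitted concentration of half-maximal effect; 0% = DMSO wells and -100% = cell-free medium wells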
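Knockdown cells (IDH1KD HT-1080) received compounds 2 h after plating at 750 cells/well and were kept 48 h at 37 °C in 5% FBS RPMI. A CellTiter-Glo luminescence read gave % activity for curve fitting.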
The depositor's hits bear a star; u = inconclusive; x = no result shown; [ ] = another dose, or the depositor's remark. Unless noted, calls come from the whole dose curve; as a rule, active = well fitted curve in the direction sought with a large enough effect; inconclusive = small, poorly fitted or top-dose-only effect, or another doubt; inactive = no such curve, though single readings can be large; an effect the other way counts as inactive or inconclusive. Unless noted, % is set by controls: 0 for no effect and ±100 for the full control effect.

SMILES | DT40 TDP1 no CPT | HT1080-NT tox | IL-1B inflam inh | uPA generation | TDP1 cell CPT | HT1080 IDH1KD tx
OCCN1CCN(c2ncnc3c2ncn3[C@H]2CN(Cc3cccs3)C[C@@H](CO)O2)CC1 | -1% | 17% | 35 | x | u | u
O=C(Nc1ccc(F)cc1)C(c1cc2ccccc2o1)N1CCN(CC(=O)N2CCCC2)CC1 (stereo not drawn) | -21% | 2% | 12 | x | u | 9%
COc1cc(CNC(=O)c2cc(-c3cc(F)ccc3OCC3CCCO3)n[nH]2)cc(OC)c1 (stereo not drawn) | 21µM* | 3% | -21 | x | u | 0%
CC(=O)N1c2ccc(S(=O)(=O)N3CCC(C(=O)N4CCCCC4)CC3)cc2CC1C (stereo not drawn) | u | 2% | 19 | -7% | u | 3%
COCCCN(C(=S)Nc1cc(Cl)cc(Cl)c1)C(C)c1ccccn1 (stereo not drawn) | u | u | 0 | -26% | u | -12%
COc1ccc(CN2CCN(Cc3c[nH]c4ccccc34)CC2)cc1 | 13µM* | -11% | x | -12% | 6.5µM* | -17%
O=C(O)c1ccccc1-c1nc2ccccc2[nH]1 | -24% | -20% | 0 | -2% | -1% | -3%
Cn1nc(N)c2ncc(-c3ccc(Cl)cc3)nc21 | -4% | -2% | 0 | x | -8% | u
COc1ccc(N2CCN(C(=O)CSc3nc4ccccc4nc3Cc3ccc(Cl)cc3)CC2)cc1 | u | x | x | x | 21µM* | x
COc1ccccc1N(C)S(=O)(=O)c1ccc(C(=O)N2CCC2)cc1 | u | -13% | 9 | u | u | 4%
O=C(c1cccn2c(=O)c3ccc(Cl)cc3nc12)N1CCN(Cc2ccc3c(c2)OCO3)CC1 | 18µM* | 10% | -26 | x | u | 3%
COc1ccccc1CC(=O)N1CCN(c2cccc(Cl)c2)CC1 | -28% | 9% | -7 | -1% | -13% | 9%
CC(=O)N1CCCC(C)(C(=O)Nc2cccc(OC(C)C)c2)C1 (stereo not drawn) | 4% | 29% | 20 | x | -19% | 1%
CCN(CC)C(=O)C1=C(C)N(Cc2ccc(C(C)(C)C)cc2)C(=O)C(CC(=O)NC2CCCCC2)C1 (stereo not drawn) | 12µM* | -6% | -26 | x | 15µM* | -2%
CC(C)c1ccc(C2CC(=O)Nc3cc4c(cc32)OCCO4)cc1 (stereo not drawn) | 29µM* | x | x | x | u | x
COc1ccc(-c2noc(N3CCC(C(=O)N4CCN(c5cccc(OC)c5)CC4)CC3)n2)cc1 | 3.3µM* | x | x | x | 6.5µM* | x
COc1ccccc1OCC(=O)Nc1ccc(N2CCCCC2)cc1 | -24% | 15% | -2 | -27% | u | 3%
O=C(Cn1ncc(Cl)c(Cl)c1=O)c1ccc2c(c1)OCCO2 | 23µM* | u | -99* | -10% | 16µM* | u
Cc1cccc(NC(=S)NC(=O)/C=C/c2ccco2)c1 | u | u | 4 | -18% | 3.3µM* | u
O=C(Nc1ccc(Oc2ccccc2)cc1)C1CC1 | 18µM* | -6% | -20 | -4% | 21µM* | -19%
COc1ccc(NC(=O)c2cnn(-c3ccc(F)cc3F)c2C2CCN(C(=O)OC(C)(C)C)CC2)cc1Cl | 18µM* | x | x | x | u | x
CCOc1ccc(CCN2C(=S)N([C@@H](Cc3ccc(O)cc3)CN3CCC[C@@H]3CN3C(=S)NC[C@@H]3CC(C)C)C[C@@H]2Cc2ccc(O)cc2)cc1 | 3.7µM* | 16µM* | 0 | x | 5.2µM* | 21µM*
O=C(/C=C/c1cccs1)Nc1nccs1 | -32% | u | 42 | -28% | -20% | -22%
O=C1c2cccc3cc([N+](=O)[O-])cc(c23)C(=O)N1CCN1CCCC1 | 0.13µM* | u | -98* | -11% | 0.21µM* | 2.3µM*
CN(Cc1nc(Cc2ccccc2F)no1)Cc1cccc2ncccc12 | 16µM* | -28% | -108* | -4% | u | -30%
SMILES | DT40 TDP1 no CPT | HT1080-NT tox | IL-1B inflam inh | uPA generation | TDP1 cell CPT | HT1080 IDH1KD tx
O=C(/C=N/O)Nc1ccc2sc3ccccc3c2c1 | u | u | -100* | 1% | 6% | u
COc1cc2c(-c3ccc(C)cc3)nc3c(c(C)nn3-c3ccccc3)c2cc1OC | 2% | x | x | x | 1% | x
COc1ccc2c(c1)OC(C)CN(CCNC(=O)c1ccc(-n3cccn3)cc1)C2 (stereo not drawn) | -19% | x | x | x | 6%[9.04 µM] | x
Cc1cc(C)cc(N(C(=O)c2ccccn2)C(C(=O)NC2CCCCC2)c2cccs2)c1 (stereo not drawn) | -20% | -9% | 7 | 4% | u | u
CN(CC(=O)Nc1ccccc1C(F)(F)F)C(=O)COc1ncnc2ccccc12 | 10% | -2% | 21 | -1% | 2% | 5%
CN(C)c1ncc2nc(-c3ccc(F)cc3)c(=O)n(C3CC3)c2n1 | 0% | x | x | x | -2% | x
O=[N+]([O-])c1c(NCCCO)cc(Sc2nc3ccccc3s2)c2nonc12 | 0.79µM* | 11µM* | u | x | 1.3µM* | 6.3µM*
O=C1Nc2ccccc2-n2nnnc2C1N1CCN(C(=O)C2CCCO2)CC1 (stereo not drawn) | 1% | 22% | 23 | x | 9% | 12%
COc1ccc(Cl)cc1NC(=O)Cn1ncc2c3ccccc3n(Cc3ccccc3)c2c1=O | 15µM* | x | x | x | u | x
CN(c1ccc(C(=O)Nc2cccc([N+](=O)[O-])c2)cc1)S(C)(=O)=O | u | 0% | -14 | -3% | u | -2%
